The results in this text go back to PubChem BioAssay (NCATS).

Experiment [1] has as its system Zika virus NS2B-NS3 protease (unlinked complex). Nature of the experiment: Primary screen GU Rhodamine qHTS for Zika virus inhibitors: Unlinked NS2B-NS3 protease assay (AID 1347159). Further: on the % scale 0 is the no-effect control and ±100 the full control effect; nearly all actives have a fitted effect of over 60% in size. A digest of the protocol: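 Enzyme 25 nM in Tris-HCl pH 8.0 + 0.01% Tween 20; compounds up to 114 microM, 15 min RT dark; + Rhod110 substrate 1.5 microM; read t0 and 15 min; delta fluorescence → % inhibition → 4-parameter Hill fit.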
(In general: qHTS replaces the single test concentration by a dilution series.)

Experiment [2] concerns Zika virus NS2B-NS3 protease (linked construct). Briefly: Primary screen NINDS Rhodamine qHTS for Zika virus inhibitors (AID 1347160). Further: on the % scale 0 is the no-effect control and ±100 the full control effect; nearly all actives have a fitted effect of over 55% in size. A digest of the protocol: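 Enzyme (25 nM, linked NS2B-NS3) was preincubated 15 min with compound in 10 mM Tris-HCl pH 8.0, 0.01% Tween 20. Rhodamine110 substrate (1.5 microM) was then added and fluorescence read at start and after 15 min.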

Experiment [3] addresses Calcium and integrin-binding protein 1 (Homo sapiens) (UniProt Q99828). Briefly: Primary qHTS for Identification of Calcium Integrin Binding Protein 1 (CIB1) Competitor (AID 1508620).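 Further: GST tagged CIB1 binding a fluorescein labelled alphaIIb integrin peptide tracer; top concentration of the series differs between compounds; on the % scale 0 is the no-effect control and ±100 the full control effect.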 A digest of the protocol:
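Fluorescence polarization competition: CIB1-GST (1 uM final) preincubated with compound 15 min at room temperature, then FITC-labeled alphaIIb peptide (100 nM final) added for another 15 min. Polarization read at Ex 480/Em 540.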

A short description of experiment [4]: Primary qHTS for inhibitors of nuclear receptor binding SET domain protein 2 (NSD2) in an isogenic RCH-ACV NSD2 p.E1099K mutant (9B) (AID 1645876). Further: potency means the concentration at half of the fitted maximal effect; nearly all actives have a fitted effect of over 70% in size.
Experiment [5] is described as follows: Primary qHTS for inhibitors of nuclear receptor binding SET domain protein 2 (NSD2) in an RCH-ACV wild type WT cells (2C) (AID 1645877). Further: potency means the concentration at half of the fitted maximal effect; nearly all actives have a fitted effect of over 70% in size.
Experiment [6] concerns the target Glutathione peroxidase 1 (Homo sapiens) (UniProt P07203). Briefly: Primary qHTS Assay for Inhibitors of Recombinant Selenoprotein Glutathione Peroxidase 1 (GPX1) (AID 1845191). Further: nearly all actives have a fitted effect of over 65% in size. A digest of the protocol:
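GPX1 10 nM, GR 100 nM, GSH 1 mM, NADPH 0.5 mM, CHP 0.5 mM (final). 30-min cpd preincubation, RT. Ex340/Em450 read t=0, t=15 min.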

Experiment [7] has as its target Phospholipid hydroperoxide glutathione peroxidase GPX4 (Homo sapiens) (UniProt P36969). Briefly: Primary qHTS Assay for Inhibitors of Recombinant Selenoprotein Glutathione Peroxidase 4 (GPX4) (AID 1845192). Further: nearly all actives have a fitted effect of over 65% in size. A digest of the protocol:
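qHTS, GR-coupled: GPX4 200 nM + cpd 30 min RT → GSH 1 mM, NADPH 0.5 mM, GR 100 nM → CHP 0.5 mM start; fluor 340/450 at t0 and t15 min; no-enzyme wells as control.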

Experiment [8] addresses Luciferin 4-monooxygenase (Photinus pyralis) (UniProt P08659). Briefly: Primary firefly luciferase (FLuc) qHTS assay for identification of artifact compounds. (AID 1845220). Further: nearly all actives have a fitted effect of over 60% in size. To be noted: outcome: dose series up to 54.1 µM unless noted. The method in brief:
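In this counter-screen for luciferase artifacts, test compounds met substrate (10 uM each luciferin and ATP) before 10 nM enzyme started the reaction. Light output was measured 5 min later.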

The nature of experiment [9]: Primary fluorescence-based thiol-reactive (MSTI) qHTS assay for identification of artifact compounds. (AID 1845221).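 Further: thiol-reactive compounds lower the probe fluorescence signal; nearly all actives have a fitted effect of over 65% in size.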 The method in brief:
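qHTS titration of compound; 4 uM MSTI, PBS pH 7.4, 2% DMSO; 1 h RT, dark; fluorescence 525/598 nm; normalized to Acetyl-MSTI and MSTI; 4-parameter Hill fit.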

Experiment [10] deals with Nanoluciferase (engineered Oplophorus gracilirostris luciferase). Nature of the experiment: Primary Nanoluciferase (NLuc) qHTS assay for identification of artifact compounds. (AID 1845222).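 Further: NLuc secreted into diluted conditioned medium of S16 cells.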 The method in brief: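 Using secreted nanoluciferase in S16 culture medium (0.22 um filtered, 1:55 dilution), compounds were preincubated 15 min at RT. Signal was generated with Nano-Glo reagent (1:100) over 5 min.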

The test system of the next experiment is Tov-21-G. Briefly: Primary qHTS to identify gynecologic anti-cancer compounds using libraries of approved drugs and bioactive compounds (AID 1345084). Further: on the % scale 0 is the no-effect control and ±100 the full control effect; nearly all actives have a fitted effect of over 55% in size. The following applies: Gynecologic cancer cell panel viability, ATPlite luminescence, 48 h; series mostly up to 57.5 µM. A digest of the protocol:
(§1)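 Cells, 1,000 per well, were allowed to settle for 16 h at 37 C before compound addition. Five concentrations were tested for 48 h, and viability was read by ATPlite luminescence after 15 min at room temperature.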

A further experiment relates to KB-3-1. Briefly: Cytotoxic Profiling of Annotated Libraries Using Quantitative High-Throughput Screening (AID 1296008). Further: on the % scale 0 is the no-effect control and ±100 the full control effect; nearly all actives have a fitted effect of over 60% in size. The following applies: Five cell lines viability, CellTiter-Glo ATP luminescence, 48-72 h; max response: hits give low values. A digest of the protocol: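 Compounds were pin-transferred onto cells and incubated 48 or 72 hr at 37 degree Celsius, 95% humidity. CellTiter-Glo was added, plates sat 10 min at room temperature, then ATP-coupled luminescence was imaged as the viability read-out.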
Background: Cellular ATP, detected with luciferase, serves as a proxy for viable cell number.

A further experiment relates to CASKI. Nature of the experiment: Primary qHTS to identify gynecologic anti-cancer compounds using libraries of approved drugs and bioactive compounds (AID 1345084). Further: on the % scale 0 is the no-effect control and ±100 the full control effect; nearly all actives have a fitted effect of over 55% in size. To be noted: Gynecologic cancer cell panel viability, ATPlite luminescence, 48 h; series mostly up to 57.5 µM. A digest of the protocol:
as §1

The subject of the next experiment is JEG-3. The description is as above. The following applies: Gynecologic cancer cell panel viability, ATPlite luminescence, 48 h; series mostly up to 57.5 µM. The method in brief:
as §1

For a further experiment, the system named is OV90. The experiment is described as above. The following applies: Gynecologic cancer cell panel viability, ATPlite luminescence, 48 h; series mostly up to 57.5 µM. The method in brief: as §1
Experiment [11] is described as follows: qHTS Assay for Identifying Gametocytocidal Compounds (AID 743244).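 Further: on the % scale 0 is the no-effect control and ±100 the full control effect; actives lower the fluorescent signal which means gametocytes are killed.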 To be noted: P. falciparum 3D7 stage III-V gametocytes, alamarBlue, 72 h; max response: hits give low values. A digest of the protocol:
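P. falciparum 3D7 stage III–V gametocytes (20,000 cells/well) were exposed to compounds for 72 h at 37 °C, 5% CO2. AlamarBlue was then added for 24 h; decreased resorufin fluorescence (Ex 525/Em 598 nm) indicated loss of viability.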

For the next experiment, the system named is astro. Nature of the experiment: Drug repurposing screens with cells derived from glioblastoma tumor samples (AID 1345199). Further: on the % scale 0 is the no-effect control and ±100 the full control effect; nearly all actives have a fitted effect of over 40% in size. The following applies: viability, ATP luminescence, 48 h; series mostly up to 45.9 µM. A digest of the protocol: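 Primary testing used CD133+ neurospheres from four GBM patients, seven concentrations, 48 h exposure and ATP-based viability; confirmation added three slower-growing patient lines.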

Experiment [12] in a line: P-glycoprotein substrates identified in KB-8-5-11 adenocarcinoma cell line, qHTS therapeutic library screen (AID 1346987). Further: nearly all actives have a fitted effect of over 65% in size. Further: potency means the concentration at half of the fitted maximal effect. The method in brief: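 Compounds are pinned in dose-response onto KB-8-5-11 cells (500 cells/well, colchicine-free medium) and left 72 h at 37 degree C. CellTiter-Glo luminescence then yields AC50 values.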

Unmarked numbers belong to inactive results. Inconclusive results are not listed. Active and inactive are the calls of the source. The call rests on the fitted dose curve; in most records, active means well fitted curve in the direction sought with a large enough effect; inconclusive means small, poorly fitted or top-dose-only effect, or another doubt; inactive means no such curve, though single readings can be large; an effect the other way counts as inactive or inconclusive.

Sequence of Glutathione peroxidase 1 (Homo sapiens) (P07203 whole entry, looked up): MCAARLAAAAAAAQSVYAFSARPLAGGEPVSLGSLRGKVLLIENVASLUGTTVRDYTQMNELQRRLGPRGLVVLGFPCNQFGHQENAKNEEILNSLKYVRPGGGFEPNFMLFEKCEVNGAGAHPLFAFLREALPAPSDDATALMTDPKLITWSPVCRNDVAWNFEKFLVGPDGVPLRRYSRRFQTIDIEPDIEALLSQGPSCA
Sequence of Calcium and integrin-binding protein 1 (Homo sapiens) (Q99828 whole entry, looked up): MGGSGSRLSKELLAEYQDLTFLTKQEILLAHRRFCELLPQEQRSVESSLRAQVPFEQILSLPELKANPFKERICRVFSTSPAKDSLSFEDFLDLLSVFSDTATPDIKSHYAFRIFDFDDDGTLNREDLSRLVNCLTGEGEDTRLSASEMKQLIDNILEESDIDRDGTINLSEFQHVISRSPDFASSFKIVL
Sequence of Phospholipid hydroperoxide glutathione peroxidase GPX4 (Homo sapiens) (P36969 whole entry, looked up): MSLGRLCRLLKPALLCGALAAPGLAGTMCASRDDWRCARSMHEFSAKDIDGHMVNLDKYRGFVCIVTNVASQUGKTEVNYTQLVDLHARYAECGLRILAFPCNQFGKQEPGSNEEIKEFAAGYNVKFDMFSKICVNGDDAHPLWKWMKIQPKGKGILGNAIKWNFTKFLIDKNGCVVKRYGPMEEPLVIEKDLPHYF

`CC1=CC2/C=C(\C)CCC(O)C(O)/C=C/C(=O)C23C(=O)NC(CC(C)C)C3C1C` (configuration not stated): the Potency entry in [1], in experiment [2], in experiment [3], in experiment [6], in experiment [7] and in [9] was “inactive” each time. Also, the Potency entry (in experiment [10]; in the experiment on Tov-21-G) was “inactive” each time. Also, the Potency in [4] is 2240 nM (active); in [5] it was 2000 nM (active). For the same compound, the result in experiment [8] was inactive.
In the case of `C[C@H]1CN(Cc2ccc(CC(=O)N3CCC(Nc4cccc(F)c4)CC3)cc2)CCN1`, the Potency entry in experiment [1], in experiment [2], in experiment [3], in [6], in experiment [7] and in experiment [9] was “inactive” throughout. The Potency entry (in experiment [10]; in the experiment on CASKI; with JEG-3; in the experiment with OV90; in the experiment on Tov-21-G) was “inactive” throughout. Further, the compound was classed as inactive in experiment [8]. In addition, the max response in the experiment on KB-3-1 was -18.3%.
With `CC[C@H]1/C=C\C=C/C[C@@H](C)[C@H](O)[C@@](C)(O)C(=O)[C@@H](C)[C@H](O)[C@@H](C)C(=O)[C@@H](C)[C@H](O)[C@@H](C)/C=C\C(=O)O[C@@H]2[C@H](C)[C@H](CC1)O[C@]1(CC[C@H](C)[C@H](C[C@@H](C)O)O1)[C@H]2C`, the Potency entry in experiment [2], in experiment [3], in experiment [6], in experiment [7], in [9] and in experiment [10] was “inactive” each time. Besides, the Potency entry with CASKI, with OV90 and with Tov-21-G was “inactive” each time. Besides, the values for the Potency in experiment [4] and in experiment [5] were 742 nM (active) and 332 nM (active), respectively. For the same compound, the compound was classed as inactive in [8].
`C[C@@H](N)C(=O)c1ccccc1`: the max response in experiment [11] is -12.7%; in the experiment with KB-3-1, 2.24%. Also, the Potency result in the experiment with astro is “inactive”.
For `CCC(=O)O[C@](Cc1ccccc1)(c1ccccc1)[C@H](C)CN(C)C`, the max response in experiment [11] was 0.382%; in the experiment on KB-3-1 it was 0.566%. Further, in the experiment on astro, the Potency entry is “inactive”.
Regarding `C[C@@H]1[C@@H]2Cc3ccc(O)cc3[C@@]1(C)CCN2CCc1ccccc1`, the Potency in [12] is 12600 nM (active). Moreover, the max response with KB-3-1 was -19%. For the same compound, the Potency result with astro was “inactive”.
Take `CC(=O)[C@@]1(O)CC[C@H]2[C@@H]3CCC4=CC(=O)CC[C@]4(C)C3(F)[C@@H](O)C[C@@]21C` (some centres not stated): the max response was 7.59% in [11] and -10.8% in the experiment on KB-3-1. For the same compound, the Potency entry (in experiment [12]; in experiment [6]; in experiment [7]; with astro) was “inactive” throughout.
As to `CC(N)Cc1ccc2c(c1)OCO2` (configuration not stated), the max response was -8.54% in experiment [11] and -15.3% in the experiment on KB-3-1. For the same compound, the Potency entry (in [12]; in the experiment with astro) was “inactive” throughout.
With `C[N+](C)(C)CC(=O)[O-]`, the values for the max response (in [11]; in the experiment with KB-3-1) were 14.9% and 9.58%, respectively. Moreover, the Potency result (in experiment [12]; with astro) was “inactive” each time.
In the case of `Clc1ccc([C@@H]2C[C@H]3CC[C@@H]2N3)cn1`, the figures for the max response (in [11]; in the experiment with KB-3-1) were 7.9% and -6.98%, respectively. Besides, the Potency result (in [12]; in the experiment on astro) was “inactive” each time.
Regarding `C1CN(P2(N3CC3)=NP(N3CC3)(N3CC3)=NP(N3CC3)(N3CC3)=N2)CCO1` (configuration not stated), the max response in experiment [11] was -9.28%; in the experiment on KB-3-1 it was 42.2%. Further, the Potency result (in experiment [12]; in the experiment with astro) was “inactive” in each case.
In the case of `CN[C@@]1(c2ccccc2Cl)CCCCC1=O`, the max response is 0.413% in [11] and -16.7% in the experiment on KB-3-1. Moreover, the Potency result (in experiment [12]; in the experiment with astro) was “inactive” throughout.
Regarding `COC(=O)[C@H]1[C@@H](OC(=O)c2ccccc2)C[C@@H]2CC[C@H]1N2C`, the figures for the max response (in experiment [11]; in the experiment with KB-3-1) were -15.4% and 1.68%, respectively. The Potency result (in experiment [12]; in experiment [6]; in experiment [7]; with astro) was “inactive” throughout.
